Source: PubChem (National Center for Advancing Translational Sciences (NCATS))
Only some compounds are listed: those with a hit (about 3.2% of all), similar ones and a draw of the others.
RE007 growth inh = less growth of the S. pombe RE007 Vpr strain | S. pombe RE007 Vpr strain, BacTiter-Glo ATP luminescence, 24 h | Potency, µM (top dose mostly 92.2 µM), for inactives: top-dose activity change, negative = less growth, usual class: inhibitors | 0.21% of 360,000 active; active = well fitted falling curve with a large enough effect; inconclusive = small, poorly fitted or top-dose-only effect; inactive = no such curve, though single readings can be large or run the other way; also: nearly all actives have a fitted effect of over 50% in size
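Fission yeast strain RE007, carrying one chromosomally integrated HIV-1 vpr copy, was seeded at OD 0.01 in PMG+AL medium with 23 nL pinned compound. After 24 h at 30 °C and 99% humidity, viability was read by BacTiter-Glo luminescence.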
LmPK inh = blocks Leishmania mexicana pyruvate kinase activity. 0.37% of 290,000 active. Q27686. purified LmPK, Kinase-Glo ATP luminescence, 1 h. AID 1721. Potency, µM (series often up to 57.5 µM), without a hit: top-dose activity change, negative = inhibition, usual class: inhibitors
Target sequence (Q27686 whole entry, looked up): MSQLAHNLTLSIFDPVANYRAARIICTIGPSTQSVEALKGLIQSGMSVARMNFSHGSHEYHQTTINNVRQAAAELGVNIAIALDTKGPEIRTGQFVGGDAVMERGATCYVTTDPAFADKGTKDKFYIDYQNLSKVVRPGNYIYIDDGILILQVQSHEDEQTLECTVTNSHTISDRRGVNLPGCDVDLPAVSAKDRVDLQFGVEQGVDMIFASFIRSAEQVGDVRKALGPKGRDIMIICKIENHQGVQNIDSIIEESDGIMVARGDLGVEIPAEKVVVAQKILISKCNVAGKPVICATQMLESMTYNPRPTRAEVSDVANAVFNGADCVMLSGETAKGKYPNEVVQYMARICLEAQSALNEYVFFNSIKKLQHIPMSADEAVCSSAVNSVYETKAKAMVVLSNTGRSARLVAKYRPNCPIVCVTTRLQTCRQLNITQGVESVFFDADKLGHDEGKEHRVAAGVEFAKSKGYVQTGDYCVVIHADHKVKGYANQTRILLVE
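Screened at intermediate enzyme activity to detect both inhibitors and activators: LmPK at 0.1 nM, with a 0.5 nM enzyme column as activation reference. PEP 0.5 mM, ADP 0.1 mM; ATP detected by luminescence after 1 h.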
Sm TGR block = inhibitors of Schistosoma mansoni thioredoxin glutathione reductase; AID 485364; 3% of 360,000 active; Potency, µM (series often up to 114 µM), for the others: top-dose activity change, negative = inhibition, actives largely listed as inhibitors; purified TGR, DTNB reduction, TNB absorbance 405 nm; also: nearly all actives have a fitted effect of over 60% in size
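TGR 20 nM + NADPH 100 uM (dispensed conc.), cpd preinc 15 min RT; start with NADPH (500 uM addition) then DTNB (15 mM addition). Kinetic TNB absorbance, 405 nm filter. Four-parameter Hill fit across titration.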
AMA1 RON2 block = AMA1-RON2 (P. falciparum) interaction inhibition; AlphaScreen AMA1-biotinylated RON2 peptide binding; Potency, µM (doses to about 58.2 µM), without a hit: top-dose activity change, negative = inhibition, actives largely listed as inhibitors; 0.2% of 360,000 active; AID 720542;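 also: 0% = vehicle wells and -100% = peptide control; nearly all actives have a fitted effect of over 45% in size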
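AMA1 (3D7) with his tag at 25 nM final met compounds first, then biotinylated RON2 peptide at 25 nM; detection used donor plus acceptor beads, 10 µg/mL apiece, read by AlphaScreen after 30 min at room temperature.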
Tb PYK inh = T. brucei pyruvate kinase inhibition; Q57TT1; TbPYK enzyme, Kinase-Glo Plus ATP luminescence, 45 min; Potency, µM (highest dose often 76.8 µM), for inactives: top-dose activity, negative = inhibition, hits mostly inhibitors; 0.12% of 410,000 active; also: nearly all actives have a fitted effect of over 50% in size
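Luminescent Kinase-Glo Plus end-point after 45 min room-temperature reaction of T. brucei pyruvate kinase started with 130 uM ADP (final). Buffer TEA 50 mM pH 7.2 with KCl, MgCl2, BSA, Tween-20; titration-based qHTS with fitted concentration-effect curves.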
* = called active by the depositor; ? = inconclusive; nt = not tested or not shown. Unless noted, calls follow the shape of the dose curve; as a rule, active = well fitted curve in the direction sought with a large enough effect; inconclusive = small, poorly fitted or top-dose-only effect, or another doubt; inactive = no such curve, though single readings can be large; an effect the other way counts as inactive or inconclusive. Unless noted, % is scaled to controls: 0 for no effect and ±100 for the full control effect; potency is read from the fitted curve at half-maximal effect.

SMILES | RE007 growth inh | LmPK inh | Sm TGR block | AMA1 RON2 block | Tb PYK inh
COC(=O)c1nn(-c2ccc3c(c2)CCN3C(C)=O)cc1O | -7% | 10µM* | -1% | 6% | 18µM*
COc1ccc(-c2nc3n(n2)C(c2ccc(OC)c(OC)c2)C(C(=O)Nc2cccnc2)=C(C)N3)cc1 (stereo not drawn) | nt | nt | ? | nt | 4%
Cc1ccc2c(C(=O)CN3CCCC(C)C3)c(C)[nH]c2c1 (stereo not drawn) | -9% | 2% | 35µM* | 8% | -4%
CC(=O)c1ccc(N2CCN(c3nc4c(S(=O)(=O)c5ccc(C)c(C)c5)nnn4c4ccc(Cl)cc34)CC2)cc1 | nt | nt | 8% | nt | 3%
CCN(CC(=O)Nc1c(C(=O)OC)[nH]c2ccc(C)cc12)c1ccc2c(c1)OCO2 | 5% | 3% | 50µM* | ? | 5%
CCOC(=O)C1=C(C)NC(C)=C(C(=O)OCC)C1c1ccc(C)o1 | 10% | 6% | ? | 11% | 2%
Cc1cc(C)n2nc(SCC(=O)c3ccc[nH]3)nc2n1 | -10% | 15% | 32µM* | 113% | -21%
CCC(Sc1nnc(C)n2c1cc1occc12)C(=O)Nc1ccccc1OC (stereo not drawn) | nt | nt | 11% | nt | -2%
CC(COc1ccccc1)N(CCCl)Cc1ccccc1 (stereo not drawn) | -12% | -4% | 25µM* | -10% | -3%
CCC1S/C(=N/C(=O)NC2CCCCC2)NC1=O (stereo not drawn) | 13% | -1% | 6% | 0% | 7%
Cc1ccc(S(=O)(=O)Cc2ccc(C(=O)N3CCN(c4cc(C)ccc4C)CC3)o2)cc1 | 16% | 1% | 1% | -8% | 7%
Cc1ccc(NC(=O)CCCc2nnc3n(C)c(=O)c4sccc4n23)cc1F | nt | nt | 0% | nt | -4%
Cc1c(Cl)cnc(NC(=O)COC(=O)C(NC(=O)c2ccco2)C(C)C)c1Cl (stereo not drawn) | 5% | 0% | 35µM* | 25% | -10%
CCCCCCC(O)C/C=C/CCCCCCCC(=O)O (stereo not drawn) | nt | nt | nt | nt | -2%
CC(=O)Nc1ccc(-c2csc(NNC(=O)c3ccc(C)cc3)n2)cc1 | 8% | 1% | nt | 77% | 1%
CCOC(=O)Cn1c(=O)c2c(nc(N3CCOCC3)n2Cc2ccccc2)n(C)c1=O | nt | nt | -4% | nt | -7%
COc1cccc(C2=CC(c3cccc(OC)c3OC)n3nnnc3N2)c1 (stereo not drawn) | -5% | 0% | 40µM* | 34% | -12%
O=C(C1=C(O)C(=O)N(CCN2CCOCC2)C1c1cccc(Br)c1)c1cc2ccccc2o1 (stereo not drawn) | 8% | 10% | 0% | -8% | -2%
Cc1ccsc1-c1nc(CN2CCN(C)C(=O)[C@@H]2C)c(C)o1 | -2% | 12% | 32µM* | -31% | -5%
CC12CCC(C(=O)N(CSC(=S)N/N=C\c3ccccc3O)C1=O)C2(C)C (stereo not drawn) | 19% | -11% | 20µM* | 20µM* | 2%
O=C(CSc1cccc[n+]1[O-])c1cc(Cl)ccc1Cl | 5µM* | 0% | 8% | 77% | 2%
Fc1ccccc1/C=C1\CCCC2=C1Nc1nnnn1C2c1ccccc1F (stereo not drawn) | -5% | -3% | 6.3µM* | -5% | -1%
CCN1C(=O)/C(=c2\o/c(=C3\C=Cc4ccccc4N3CC)c(=O)n2CC)SC1=S | -11% | -15% | 4% | -12% | -4%
O=C(NCCCN1CCN(c2cccc(Cl)c2)CC1)c1cnn(-c2ccc(F)cc2)c1-n1cccc1 | nt | nt | 8% | nt | 5%
Cc1ccc2[nH]c(=O)c(CN(CCCO)S(=O)(=O)c3c(C)ccc4nsnc34)cc2c1 | -22% | -5% | 8% | -1% | -1%
SMILES | RE007 growth inh | LmPK inh | Sm TGR block | AMA1 RON2 block | Tb PYK inh
CC1(C)Cc2c(c(N3CCOCC3)nc3sc4c(NCc5ccco5)nnnc4c23)CS1 | 19% | -1% | 40µM* | -5% | -8%
CCCN1C(=O)S/C(=C\c2ccc(N3CCOCC3)cc2C)C1=O | nt | 6% | 2% | nt | nt
COc1ccc(-c2cc3nc(C)c(CCC(=O)N4CCN(c5cccc(Cl)c5)CC4)c(C)n3n2)c(OC)c1 | nt | nt | -2% | nt | 0%
CN(C)c1ccc(N=Nc2ccccc2Br)cc1 | -9% | -9% | -5% | 11µM* | 3%
CCCCCCCCCCCCCC[n+]1ccc(C)cc1 | nt | nt | nt | nt | 5%
Cc1cccc(-n2c(CCn3nc(C)c([N+](=O)[O-])c3C)n[nH]c2=S)c1 | -7% | ? | -4% | 28% | 8.9µM*
